Assay outcomes deposited in PubChem BioAssay by several laboratories.
Hits are enriched below; roughly 2.9% of the tested compounds scored in any of these assays.
Bim-Mcl-1 = inhibitors of Bim-Mcl-1 interaction, human; inhibition, % at 10 µM; Q07820; 0.1% of 190,000 active; AID 1009; Bead-based flow cytometry, Bim peptide-Mcl-1 binding; in the data active = inhibition above about 40%;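 note: 0% = no compound tracer wells and 100% = peptide blocker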
Target sequence (Q07820 whole entry, looked up): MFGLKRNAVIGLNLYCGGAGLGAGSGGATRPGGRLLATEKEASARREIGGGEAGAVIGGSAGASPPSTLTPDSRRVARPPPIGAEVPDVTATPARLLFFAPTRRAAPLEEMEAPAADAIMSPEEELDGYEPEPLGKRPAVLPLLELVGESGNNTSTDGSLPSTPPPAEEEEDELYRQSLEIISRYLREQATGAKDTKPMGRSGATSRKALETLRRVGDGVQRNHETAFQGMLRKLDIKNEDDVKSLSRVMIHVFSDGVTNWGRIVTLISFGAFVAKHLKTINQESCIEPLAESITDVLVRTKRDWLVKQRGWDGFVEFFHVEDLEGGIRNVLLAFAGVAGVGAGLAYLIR
Hck Nef HTS = inhibitors of human Hck kinase activated by Nef | P08631 | Recombinant Hck-YEEI plus Nef, Z-Lyte FRET kinase assay | inhibition, % at 20 µM | 0.68% of 220,000 active | AID 463187;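 active = Hck-Nef kinase inhibition above about 50%, limit read from the data; inactive = inhibition below that limit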;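 note: 0% = DMSO with Hck plus Nef and 100% = Hck alone without Nef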
Mcl1-Bid inh = Mcl-1/Bid interaction inhibition; Q07820; TR-FRET Mcl-1/Bid-Dy647 peptide binding, 1536-well; inhibition, % at 21.7 µM; 0.97% of 220,000 active;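 active = compounds that cut the binding signal by more than half at the single screening dose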;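 note: His-tagged Mcl-1 with europium anti-His antibody binding Bid BH3 peptide; 0% = Mcl-1 plus peptide wells and 100% = peptide-only wells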
14-3-3 Bad inh = disrupts binding of bovine 14-3-3 zeta to phospho-Bad peptide. inhibition, % at 21.7 µM. P63103. 0.71% of 220,000 active. TR-FRET 14-3-3zeta/Dy647-pBad peptide displacement, 1 h;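 active = inhibition above about 70%, limit read from the data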;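 note: 0% = full 14-3-3 plus peptide FRET controls and 100% = background without 14-3-3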
Target sequence (P63103 whole entry, looked up): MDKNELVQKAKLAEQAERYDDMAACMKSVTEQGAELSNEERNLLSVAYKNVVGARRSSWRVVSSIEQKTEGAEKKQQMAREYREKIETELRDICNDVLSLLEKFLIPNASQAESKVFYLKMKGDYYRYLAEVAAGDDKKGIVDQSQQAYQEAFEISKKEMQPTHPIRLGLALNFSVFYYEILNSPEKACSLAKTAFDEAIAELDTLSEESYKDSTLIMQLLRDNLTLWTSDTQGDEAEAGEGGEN
Mcl1 Noxa PPI = disrupts binding of human Mcl-1 to Noxa peptide; TR-FRET Mcl-1/Noxa peptide binding, 2 h; inhibition, % at 21.7 µM; 1.5% of 220,000 active; AID 1022;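 active = compounds that cut the protein-peptide binding signal by more than 50% relative to plate controls in a single-dose test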;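 note: His-tagged Mcl-1 with rhodamine Noxa BH3 peptide and terbium anti-His antibody; 0% = Mcl-1 plus Noxa peptide wells and 100% = peptide-only wells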
Pf gamet viab = P. falciparum stage V gametocyte viability inhibition; P. falciparum stage V gametocytes, ATP luminescence, 24 h; inhibition, % at 10.9 µM; 0.065% of 150,000 active;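 active = inhibition above the mean plus 3 SD of compounds within the control limits, set per campaign, cut at about 38% in these data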;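 note: 0% = DMSO wells and 100% = medium only without gametocytes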
Active calls of the source: *; nt = no result shown; [ ] = dose if it differs, or a comment.

SMILES	Bim-Mcl-1	Hck Nef HTS	Mcl1-Bid inh	14-3-3 Bad inh	Mcl1 Noxa PPI	Pf gamet viab
Cc1ccc(-n2c(N)c(S(=O)(=O)c3ccccc3)c3nc4ccccc4nc32)cc1	1	-6	23	21	5	nt
O=C(N/N=C/c1ccco1)c1ccc(N2CCCC2=O)cc1	-1	1	93*	-5	8	10
CCOC(=O)CC(NC(=O)C1c2ccccc2Oc2ccccc21)c1ccccc1Cl (centres undefined)	-2	3	-3	2	14	1
COc1ccc(-n2c3c(cc(C(=O)N4CCN(CCO)CC4)c2=O)C(=O)CC(C)(C)C3)cc1	-8	0	-20	1	-4	nt
CCCCCCC(=O)N/N=C(\C)Cc1ccccc1	-3	3	-14	-3	70*	8
Cn1c(=O)[nH]c2nnc(-c3ccc(Cl)c(Cl)c3)nc2c1=O	nt	14	8	17	16	21
O=C(/C=C/c1ccc(Br)cc1)c1ccc(NC2=NCCCS2)cc1	0	9	8	6	49	7
Cn1cnnc1SCC(=O)Nc1sc2c(c1C(N)=O)CCC2	-1	8	-64	16	100*	nt
Cc1[nH]c2ccccc2c1/C=N/Nc1ccc([N+](=O)[O-])cc1S(=O)(=O)Nc1ccc(Cl)cc1	-2	4	-13	2	51*	nt
CC(NC(=O)Nc1ccccc1)C(c1ccccc1)N1CCOCC1 (centres undefined)	-3	0	-5	-6	21	nt
Cc1ccc(C(=O)NCCCn2ccnc2)o1	-2	0	62*	0	42	nt
CCOC(=O)C1=C(C)NC(=O)C(C(N)=O)C12CCCCC2 (centres undefined)	-1	1	-9	3	57*	nt
O=C(Nc1nccs1)c1ccc(-c2ccc([N+](=O)[O-])cc2)o1	1	35	26	52	66*	13
CCCCOC(=O)c1ccc(NS(=O)(=O)c2cc(-c3nnnn3CC)ccc2OC)cc1	-3	2	7	-5	-5	nt
CC(=O)Nc1ccc(NC(=O)CN2CCN(c3cccc(C(F)(F)F)c3)CC2)cc1	-2	5	-19	6	8	nt
O=C(COc1ccccc1[N+](=O)[O-])Nc1cc(C(=O)O)cc(C(=O)O)c1	-2	19	7	-1	17	-18
COc1ccc(C(=O)NNC(=O)c2ccncc2)cc1	-4	2	-11	-6	61*	-7
CN1CC(=O)N(CC(=O)N2CCC(Cc3ccccc3)CC2)C1=O	0	-27	-15	-3	-5	9
COc1ccccc1Nc1nc(-c2sc(NC(=O)c3ccc([N+](=O)[O-])cc3)nc2C)cs1	3	1	25	50	86*	nt
O=C(C1CCCN(Cc2cccnc2)C1)N1CCCCC1 (centres undefined)	-5	-1	52*	26	1	-8
O=C(NCCO)c1ccc2nc(-c3ccco3)c(-c3ccco3)nc2c1	14	-4	-28	-4	92*	nt
COc1ccc(/C=C2\C(=O)NC(=S)N2C(=O)c2ccc(C)cc2)cc1	-2	19	56*	79*[fluorescence artefact?]	77*	-27
O=C1CN(C(=O)CSc2nncs2)c2ccccc2N1	0	-43	-8	-6	-18	-3
O=C(Nc1ccc2c(c1)OCO2)Nc1ccccn1	-1	21	-41	-21	2	-26
c1ccc(N2CCN(Cc3ccnc4ccccc34)CC2)cc1	-5	-1	3	71*	25	-4
SMILES	Bim-Mcl-1	Hck Nef HTS	Mcl1-Bid inh	14-3-3 Bad inh	Mcl1 Noxa PPI	Pf gamet viab
CN1CCN(Cc2c(O)ccc3c(-c4ccccc4)cc(=O)oc23)CC1	-4	2	-41	2	17	0
COc1ccc(-n2cc(-c3ccc(OC(F)F)cc3)[n+]3c2CCCCC3)cc1	-1	15	90*	12	9	-9
CN(C)C(=O)C1CCC(=O)N1Cc1cccs1 (centres undefined)	1	-1	-29	88*	3	nt
Cc1ccc2nc(-c3ccc(NC(=O)COC(=O)c4ccc([N+](=O)[O-])o4)cc3)sc2c1	0	11	62*	50	71*	10
O=C(CSc1nnc2c3ccccc3c3ccccc3c2n1)Nc1ccccc1F	7	7	4	6	61*	nt
CCOC(=O)C1=C(c2ccccc2)NC(=O)NC1c1cc(Br)c(O)c(OC)c1 (centres undefined)	-2	23	-52	-25	19	nt
c1coc(C2Nc3cccc4cccc(c34)N2)c1	15	3	-21	-14	76*	nt
COc1ccc(Nc2ccnc3ccccc23)cc1	-2	2	-16	32	6	-4
CCCCN(C(=O)CSc1nnc(Nc2ccc(C)c(C)c2)s1)c1c(N)n(Cc2ccccc2)c(=O)[nH]c1=O	1	10	-8	-16	16	-25
CNCc1ccccc1OCC(=O)Nc1ccccc1	-4	-1	-16	5	7	nt
[O-]C1=N/[N+](=C/c2ccc(Cl)c(Cl)c2)CC1	2	0	-27	-3	1	nt
CC(NC(=O)C1(S(=O)(=O)c2ccc(Cl)cc2)CC1)c1ccccc1 (centres undefined)	-4	2	6	0	16	3
CC(C)[C@@H](N)C(=O)N/N=C/c1ccc2nccnc2c1	nt	27	-11	3	23	-17
COc1ccc(C(=O)Nc2ccccc2C(=O)NC(Cc2ccc(O)cc2)C(=O)NNC(=O)c2ccc(C)cc2)cc1 (centres undefined)	-1	3	57*	79*	-114	-6
CC1(C)OC(=O)C(=Cc2ccc(-c3ccc(S(N)(=O)=O)cc3)o2)C(=O)O1	-3	58*	-31	-27	39	4
Nc1c(S(=O)(=O)c2ccccc2)c2nc3ccccc3nc2n1/N=C/c1ccco1	4	3	3	-9	73*	13
Nc1nc(N)nc(-c2ccc(Oc3ccccc3)cc2)n1	0	19	-23	4	-2	2
COc1ccc(COC(=O)NNC(=O)c2ccccc2Cl)cc1	47*	5	-8	10	-25	nt
O=C(Nc1ccc(N2CCCC2)c(S(=O)(=O)Nc2cccc(C(F)(F)F)c2)c1)c1cccs1	-2	3	-23	-12	-3	nt
C/C=C\C=C/C(=O)Nc1cccc(C2=NOC3(C2)C[C@H](C(N)=O)N(C(=O)c2ccc(OC)cc2)C3)c1 (some centres undefined)	nt	-10	27	-4	63*	-5
CCCC(=O)c1ccc(N2CCN(C(=O)OCC)CC2)c(F)c1	-1	3	-5	77*	-4	-4
CN(/N=C\c1ccc(O)c(O)c1)c1nc(-c2ccccc2)cc(-c2ccccc2)n1	0	2	22	-5	72*	-26
COc1ccc2oc(=O)c(-c3nnc(NCc4ccco4)s3)cc2c1	-1	22	65*	8	50	-7
C#Cc1ccc(C(=O)Nc2cc(C(N)=O)ccc2N2CCOCC2)cc1	2	3	-6	-3	51*	22
Cc1ccccc1N1CCN(CCCCN2C(=O)C3CCCN3C2=O)CC1 (centres undefined)	0	2	-13	27	19	1
CC(C1CC2CCC1C2)N1CC(O)=C(c2nc3ccccc3[nH]2)C1=N (centres undefined)	nt	0	-82	-2	-63	1
CCc1c(C(=O)Nc2cc(C)ccc2OC)[nH]c(C)c1C(C)=O	2	0	96*	-5	6	nt
O=C(O)C1CCCN(S(=O)(=O)c2ccc(Br)cc2)C1 (centres undefined)	0	-2	-21	-15	3	nt
